Reference: PubChem BioAssay AID1159580 (chemical genetic matrix, 2015)
About 2,000 (36%) of roughly 5,500 compounds were called active. About 18% were inconclusive and are not listed. No stated cut-off is given here; in the data, active means normalized growth mostly below about 0.91 (no sharp cut-off); inconclusive means no clear call, values can overlap the other calls; inactive means mostly above about 0.92. This is one part of the list.

Assay: chemical genetic growth profiling, strain panel (AID 1159580);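 further: tested at 20 µM; growth read once vehicle control cultures reached saturation at 30 °C; 1 = growth at the plate median or of vehicle wells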
Details: growth OD

Measured: normalized growth

CC(=O)Oc1cc(OC(C)=O)c2c(=O)c(-c3ccccc3)coc2c1
inactive: S. cerevisiae deletion strains, locus YAL013W, strain DEP1, stronger effect = lower value 0.995 | S. cerevisiae deletion strains, locus YBR021W, strain FUR4, stronger effect = lower value 0.978 | S. cerevisiae deletion strains, locus YBR229C, strain ROT2, stronger effect = lower value 1 | S. cerevisiae deletion strains, locus YCL029C, strain bik1, stronger effect = lower value 1 | S. cerevisiae deletion strains, locus YDL035C, strain GPR1, stronger effect = lower value 0.997 | S. cerevisiae deletion strains, locus YDL074C, strain BRE1, stronger effect = lower value 0.989 | S. cerevisiae deletion strains, locus YDL101C, strain DUN1, stronger effect = lower value 1.01 | S. cerevisiae deletion strains, locus YDL134C, strain PPH21, stronger effect = lower value 1.01 | S. cerevisiae deletion strains, locus YDL185W, strain tfp1, stronger effect = lower value 0.998 | S. cerevisiae deletion strains, locus YDL192W, strain arf1, stronger effect = lower value 0.993 | S. cerevisiae deletion strains, locus YDR101C, strain arx1, stronger effect = lower value 0.982 | S. cerevisiae deletion strains, locus YDR150W, strain NUM1, stronger effect = lower value 1.02 | S. cerevisiae deletion strains, locus YDR162C, strain NBP2, stronger effect = lower value 1.01 | S. cerevisiae deletion strains, locus YDR318W, strain mcm21, stronger effect = lower value 0.982 | S. cerevisiae deletion strains, locus YDR388W, stronger effect = lower value 1 | S. cerevisiae deletion strains, locus YDR502C, strain sam2, stronger effect = lower value 0.978 | S. cerevisiae deletion strains, locus YEL061C, strain CIN8, stronger effect = lower value 1.01 | S. cerevisiae deletion strains, locus YER110C, stronger effect = lower value 0.992 | S. cerevisiae deletion strains, locus YER155C, strain BEM2, stronger effect = lower value 1.01 | S. cerevisiae deletion strains, locus YER167W, strain BCK2, stronger effect = lower value 1.02 | S. cerevisiae deletion strains, locus YGL078C, strain dbp3, stronger effect = lower value 0.991 | S. cerevisiae deletion strains, locus YGL086W, strain mad1, stronger effect = lower value 1 | S. cerevisiae deletion strains, locus YGL248W, strain PDE1, stronger effect = lower value 1.01 | S. cerevisiae deletion strains, locus YGR078C, strain PAC10, stronger effect = lower value 1 | S. cerevisiae deletion strains, locus YGR135W, strain pre9, stronger effect = lower value 0.985 | S. cerevisiae deletion strains, locus YGR229C, strain SMI1, stronger effect = lower value 1.02 | S. cerevisiae deletion strains, locus YGR252W, strain gcn5, stronger effect = lower value 0.888 | S. cerevisiae deletion strains, locus YHR030C, strain SLT2, stronger effect = lower value 1.01 | S. cerevisiae deletion strains, locus YHR079C, strain IRE1 (second series), stronger effect = lower value 0.98 | S. cerevisiae deletion strains, locus YHR094C, strain hxt1, stronger effect = lower value 0.988 | S. cerevisiae deletion strains, locus YHR129C, strain ARP1, stronger effect = lower value 1 | S. cerevisiae deletion strains, locus YHR200W, strain rpn10, stronger effect = lower value 1 | S. cerevisiae deletion strains, locus YIL066C, strain RNR3, stronger effect = lower value 1.02 | S. cerevisiae deletion strains, locus YIL073C, strain SPO22, stronger effect = lower value 1 | S. cerevisiae deletion strains, locus YIL125W, strain kgd1, stronger effect = lower value 0.992 | S. cerevisiae deletion strains, locus YIR030C, strain dcg1, stronger effect = lower value 1 | S. cerevisiae deletion strains, locus YJL095W, strain BCK1, stronger effect = lower value 1.01 | S. cerevisiae deletion strains, locus YJL134W, strain LCB3, stronger effect = lower value 1.01 | S. cerevisiae deletion strains, locus YJL168C, strain set2, stronger effect = lower value 1 | S. cerevisiae deletion strains, locus YJL187C, strain SWE1 (second series), stronger effect = lower value 1 | S. cerevisiae deletion strains, locus YJR043C, strain POL32, stronger effect = lower value 0.987 | S. cerevisiae deletion strains, locus YJR075W, strain HOC1, stronger effect = lower value 1.02 | S. cerevisiae deletion strains, locus YKL009W, strain mrt4, stronger effect = lower value 1.02 | S. cerevisiae deletion strains, locus YKL068W, stronger effect = lower value 0.993 | S. cerevisiae deletion strains, locus YKL085W, strain MDH1 (second series), stronger effect = lower value 0.982 | S. cerevisiae deletion strains, locus YKL085W, strain MDH1, stronger effect = lower value 0.982 | S. cerevisiae deletion strains, locus YKL190W, strain CNB1, stronger effect = lower value 1.03 | S. cerevisiae deletion strains, locus YKR001C, strain vps1, stronger effect = lower value 0.944 | S. cerevisiae deletion strains, locus YLR039C, strain RIC1, stronger effect = lower value 0.901 | S. cerevisiae deletion strains, locus YLR058C, strain SHM2, stronger effect = lower value 1.01 | S. cerevisiae deletion strains, locus YLR102C, strain apc9, stronger effect = lower value 1 | S. cerevisiae deletion strains, locus YLR262C, strain YPT6, stronger effect = lower value 0.913 | S. cerevisiae deletion strains, locus YLR268W, strain sec22, stronger effect = lower value 0.983 | S. cerevisiae deletion strains, locus YLR330W, strain CHS5, stronger effect = lower value 1.01 | S. cerevisiae deletion strains, locus YLR342W, strain FKS1 (second series), stronger effect = lower value 0.966 | S. cerevisiae deletion strains, locus YLR371W, strain rom2, stronger effect = lower value 1 | S. cerevisiae deletion strains, locus YLR418C, strain cdc73, stronger effect = lower value 0.891 | S. cerevisiae deletion strains, locus YML016C, strain PPZ1, stronger effect = lower value 1.02 | S. cerevisiae deletion strains, locus YML032C, strain rad52, stronger effect = lower value 1 | S. cerevisiae deletion strains, locus YML124C, strain tub3, stronger effect = lower value 0.995 | S. cerevisiae deletion strains, locus YMR078C, strain ctf18, stronger effect = lower value 1 | S. cerevisiae deletion strains, locus YMR223W, strain ubp8, stronger effect = lower value 0.992 | S. cerevisiae deletion strains, locus YMR263W, strain SAP30, stronger effect = lower value 1 | S. cerevisiae deletion strains, locus YMR307W, strain GAS1, stronger effect = lower value 0.858 | S. cerevisiae deletion strains, locus YNL067W, strain RPL9B, stronger effect = lower value 1 | S. cerevisiae deletion strains, locus YNL128W, strain TEP1, stronger effect = lower value 1.03 | S. cerevisiae deletion strains, locus YNL153C, strain GIM3, stronger effect = lower value 1.02 | S. cerevisiae deletion strains, locus YNL233W, strain BNI4, stronger effect = lower value 1.02 | S. cerevisiae deletion strains, locus YNL250W, strain rad50, stronger effect = lower value 0.974 | S. cerevisiae deletion strains, locus YNL271C, strain bni1, stronger effect = lower value 0.991 | S. cerevisiae deletion strains, locus YNL298W, strain CLA4, stronger effect = lower value 0.999 | S. cerevisiae deletion strains, locus YNL307C, strain MCK1, stronger effect = lower value 0.932 | S. cerevisiae deletion strains, locus YNL322C, strain KRE1, stronger effect = lower value 1.01 | S. cerevisiae deletion strains, locus YNR052C, strain pop2, stronger effect = lower value 0.989 | S. cerevisiae deletion strains, locus YOL006C, strain TOP1, stronger effect = lower value 0.991 | S. cerevisiae deletion strains, locus YOL012C, strain htz1 0.735 | S. cerevisiae deletion strains, locus YOL147C, strain pex11, stronger effect = lower value 0.994 | S. cerevisiae deletion strains, locus YOR061W, strain CKA2, stronger effect = lower value 1.02 | S. cerevisiae deletion strains, locus YOR069W, strain VPS5, stronger effect = lower value 1.01 | S. cerevisiae deletion strains, locus YOR136W, strain idh2, stronger effect = lower value 0.997 | S. cerevisiae deletion strains, locus YOR144C, strain elg1, stronger effect = lower value 1 | S. cerevisiae deletion strains, locus YOR184W, strain ser1, stronger effect = lower value 0.986 | S. cerevisiae deletion strains, locus YOR316C, strain cot1, stronger effect = lower value 1 | S. cerevisiae deletion strains, locus YPL055C, strain LGE1, stronger effect = lower value 0.991 | S. cerevisiae deletion strains, locus YPL241C, strain CIN2, stronger effect = lower value 1.01 | S. cerevisiae deletion strains, locus YPR119W, strain clb2, stronger effect = lower value 0.999 | S. cerevisiae deletion strains, locus YPR141C, strain kar3, stronger effect = lower value 0.979 | S. cerevisiae deletion strains, locus YPR163C, strain tif3, stronger effect = lower value 0.994 | S. cerevisiae deletion strains, locus YPR167C, strain met16, stronger effect = lower value 0.996 | S. cerevisiae deletion strains, strain wtn01, stronger effect = lower value 0.984 | S. cerevisiae strains, strain wild type, stronger effect = lower value 1.01
